Data taken from PubChem BioAssay.
Activity calls are given as the source filed them.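 Rule for the calls, unless noted: active = inhibition at or above 50% at 10 µM; inactive = inhibition below 50%.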

What was measured:
[1] = inhibitors of TNFa-induced NFkB p65 translocation, primary screen, imaging, HUVEC, MLSMR starter and 10KST1 sets (AID 438;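 active = inhibition above 20% together with a positive visual image hit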;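 note: compound added about 3h40 before a 20 min TNFalpha stimulation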;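 for inhibition: signal is the nuclear over cytoplasmic p65 intensity ratio per well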); details: HUVEC TNFa-induced p65 nuclear translocation; cell count: measured here: nuclei count (cytotoxicity indicator), at 2.08 µM; inhibition: at 2 µM, stronger effect = higher value, 0% TNFa-plus-vehicle, 100% no-TNFa wells
[2] = reduction of polyQ htt aggregates in cells – imaging, exon1htt(103Q)mCFP cells, high-content imaging, primary screen (AID 483;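 active = visual image review flags a hit and inhibition of aggregation exceeds 20%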;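 note: compound exposure lasted 3 days before fixation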;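 for nuclei count: percent of the per-plate median nuclei count of sample wells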); details: exon1htt(103Q)mCFP cell line, aggregate imaging, at 2 µM; inhibition of aggregation: stronger effect = higher value; nuclei count: measured here: cell count, toxicity
[3] = endothelial E-selectin expression blockers – imaging, HUVEC, immunofluorescence, MLSMR starter and 10KST1 sets, primary screen (AID 487;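 active = visually confirmed hit in the image check and inhibition above 20%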;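 for inhibition: signal is fraction of cell area covered by stained E-selectin grains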;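 for nuclei count: 100% = median nuclei count of all wells on the same plate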); details: HUVEC TNFalpha-induced E-selectin immunofluorescence imaging, at 2 µM; inhibition: stronger effect = higher value; nuclei count: measured here: cell number, toxicity
[4] = molecular target: Voltage-gated potassium channel subunit beta-2 (Rattus norvegicus) (UniProt P62483); test: inhibitors of rat Kvbeta2 reductase activity – biochemical, NADPH fluorescence, primary screen (AID 622;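 active = fluorescence slope higher than the sample average by over 3 SD, cut at about -0.22 in these data, passing the limit was not always enough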;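 note: slope of raw intensity against log time taken from 70 to 1610 s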); details: recombinant KvBeta, 4-cyanobenzaldehyde reduction, at 10 µM, stronger effect = higher value
Voltage-gated potassium channel subunit beta-2 (Rattus norvegicus), sequence (P62483 whole entry, looked up): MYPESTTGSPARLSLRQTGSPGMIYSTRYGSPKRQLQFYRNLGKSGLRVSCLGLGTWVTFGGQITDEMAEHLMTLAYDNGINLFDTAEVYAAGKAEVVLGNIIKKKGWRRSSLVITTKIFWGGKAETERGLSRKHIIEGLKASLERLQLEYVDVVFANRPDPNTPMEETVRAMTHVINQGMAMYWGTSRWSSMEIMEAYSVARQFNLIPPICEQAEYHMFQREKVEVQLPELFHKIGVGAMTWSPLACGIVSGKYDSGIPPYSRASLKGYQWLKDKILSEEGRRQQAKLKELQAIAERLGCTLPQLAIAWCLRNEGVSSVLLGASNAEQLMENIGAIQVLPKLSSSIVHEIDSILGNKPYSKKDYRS

[5] = molecular target: Voltage-gated potassium channel subunit beta-2 (Rattus norvegicus) (UniProt P62483); test: enhancers of rat Kvbeta2 NADPH turnover – biochemical, NADPH fluorescence, primary screen (AID 623;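 active = NADPH fluorescence slope more negative than the mean of all samples by about 3 SD, 99.7% confidence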;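 note: fluorescence intensity change per second fitted from 20 to 320 s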); details: Recombinant KvBeta, NADPH fluorescence decrease slope, 10 min; at 10 µM; stronger effect = lower value
[6] = molecular target: Alpha-2C adrenergic receptor (Homo sapiens) (UniProt P18825); test: compounds altering alpha2C-coupled GIRK flux – cell-based, HEK293 alpha2C/GIRK1/2, thallium flux, primary screen (AID 624;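 active = fluorescence slope after compound addition differing from the mean of all screened samples at 99.7% confidence, in either direction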;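 note: slope of fluorescence ratio to pre-addition baseline per second over 15 to 24 s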); details: thallium flux BTC fluorescence, at 10 µM, actives lie on both sides
Alpha-2C adrenergic receptor (Homo sapiens), sequence (P18825 whole entry, looked up): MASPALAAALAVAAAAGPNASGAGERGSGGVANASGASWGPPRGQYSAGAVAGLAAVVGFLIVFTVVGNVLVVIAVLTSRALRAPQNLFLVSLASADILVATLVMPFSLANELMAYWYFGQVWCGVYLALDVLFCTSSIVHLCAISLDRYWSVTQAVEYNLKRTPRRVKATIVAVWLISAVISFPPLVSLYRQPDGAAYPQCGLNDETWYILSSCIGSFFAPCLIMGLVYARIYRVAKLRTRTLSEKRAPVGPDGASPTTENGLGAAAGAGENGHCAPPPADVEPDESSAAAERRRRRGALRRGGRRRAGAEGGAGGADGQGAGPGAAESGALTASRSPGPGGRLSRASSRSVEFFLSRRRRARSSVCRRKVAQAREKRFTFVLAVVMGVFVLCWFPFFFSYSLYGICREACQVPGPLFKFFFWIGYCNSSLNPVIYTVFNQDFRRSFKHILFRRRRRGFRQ

[7] = blockers of RIG-like receptor reporter activation – cell-based, Sendai virus stimulus, luciferase, 10K MLSCN set, TLR/RLR signaling modifier project, primary screen (AID 602276); details: HEK293 RL24 IRF3 luciferase reporter, at 10 µM, stronger effect = higher value;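 note: firefly luciferase from ISG56 promoter only with Renilla not read in this screen; 0% = Sendai virus plus DMSO and 100% = medium plus DMSO without virus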
[8] = TLR3 IRF3 reporter activation blockers – cell-based, poly I:C stimulus, luciferase, 10K MLSCN set, primary screen (AID 602277;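 active = inhibition of the reporter signal at or above 50%; inactive = inhibition below 50%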); details: HEK293-TLR3 RL24 IRF3 luciferase reporter, at 10 µM, stronger effect = higher value

SMILES | cell count [1] | inhibition [1] | inhibition of aggregation [2] | nuclei count [2] | inhibition [3] | nuclei count [3] | fluorescence slope [4] | NADPH fluorescence slope [5] | slope [6] | inhibition [7] | inhibition [8]
CCOc1ccccc1NC(=O)CC1Nc2cc(C)c(C)cc2NC1=O (configuration not stated) | 374 | 1.8% (inactive) | 23.2% (inactive) | 94.4% | -48.5% (inactive) | 105% | -0.265 (inactive) | -1.1e-05 (inactive) | 0.00531 (inactive) | 14.6% (inactive) | 26% (inactive)
CCOC(=O)Cc1csc(NC(=O)CN(C)S(=O)(=O)c2ccc3c(c2)CCC(=O)N3)n1 | 585 | 12.6% (inactive) | -126% (inactive) | 29.2% | 40.4% (inactive) | 111% | -0.521 (inactive) | -3.1e-05 (inactive) | 0.00704 (inactive) | 25.7% (inactive) | 21.7% (inactive)
CCn1cc(C(=O)O)c(=O)c2cc(F)c(N3CCN(C(=O)Nc4ccccc4)CC3)cc21 | 676 | -14% (inactive) | 27.3% (inactive) | 68.8% | -42.9% (inactive) | 101% | -0.498 (inactive) | -8.3e-06 (inactive) | 0.00493 (inactive) | 8.6% (inactive) | 10.7% (inactive)
Cc1cc(C(=O)NCCN2CCCCC2C)n(-c2ccccc2)n1 (configuration not stated) | 879 | 0.6% (inactive) | 11.3% (inactive) | 96% | -39.7% (inactive) | 113% | -0.552 (inactive) | -4.7e-05 (inactive) | 0.0056 (inactive) | 1.98% (inactive) | 23.7% (inactive)
Cc1ccc(NC(=O)C2CCCN(S(=O)(=O)c3cnc[nH]3)C2)cc1F (configuration not stated) | 521 | 0.9% (inactive) | 7.3% (inactive) | 99.9% | -108% (inactive) | 126% | -0.521 (inactive) | -4.2e-05 (inactive) | 0.00688 (inactive) | 22.4% (inactive) | 21.8% (inactive)
Cc1cc(C)nc(NC2=NCC(=O)N2c2ccccc2Br)n1 | 899 | -1.7% (inactive) | -2.1% (inactive) | 92.9% | -29.3% (inactive) | 115% | -0.4 (inactive) | 9.8e-06 (inactive) | 0.00564 (inactive) | 17.3% (inactive) | 40.3% (inactive)
CC1(C)CC(=O)N(CC(=O)NCc2ccccc2)c2ccccc2S1(=O)=O | 807 | -1.7% (inactive) | -7.8% (inactive) | 123% | -20% (inactive) | 120% | -0.602 (inactive) | 1.2e-05 (inactive) | 0.00666 (inactive) | 12.3% (inactive) | 20.7% (inactive)
CCCC(=O)OCCn1c(Br)nc2c1c(=O)[nH]c(=O)n2C | 627 | -9.1% (inactive) | -10% (inactive) | 127% | -46.5% (inactive) | 121% | -0.509 (inactive) | -3.2e-05 (inactive) | 0.00531 (inactive) | 20.4% (inactive) | 15.6% (inactive)
CCOc1ccccc1N(CC(=O)NC1CCCC1)C(=O)CCCC(=O)Nc1ccccn1 | 369 | 5.3% (inactive) | 24.9% (inactive) | 102% | -20% (inactive) | 122% | -0.63 (inactive) | -2.4e-05 (inactive) | 0.00589 (inactive) | 5.25% (inactive) | 19.7% (inactive)
Cc1cccc(C(OC(=O)c2ccco2)C(=O)NCc2ccccc2)n1 (configuration not stated) | 724 | -15.3% (inactive) | -7.2% (inactive) | 104% | -79.6% (inactive) | 106% | -0.478 (inactive) | -1.3e-05 (inactive) | 0.00475 (inactive) | -5.03% (inactive) | 21.1% (inactive)
Cc1ccc(C)c(N(CC(=O)NCc2ccco2)C(=O)CCC(=O)Nc2ccccn2)c1 | 423 | 5.1% (inactive) | -7.8% (inactive) | 114% | -41% (inactive) | 105% | -0.608 (inactive) | -1.8e-05 (inactive) | 0.00608 (inactive) | 15.1% (inactive) | 30.2% (inactive)
CCCCP(=O)(CCCC)Cc1ccccc1O | 363 | -1.6% (inactive) | 0.1% (inactive) | 91.9% | -39.4% (inactive) | 97.4% | -0.474 (inactive) | -0.000131 (inactive) | 0.00605 (inactive) | -4.65% (inactive) | 9.82% (inactive)
N#CC1=C(N)Oc2c(ccc3cccnc23)C1c1cccnc1 (configuration not stated) | 749 | 7.3% (inactive) | 4.4% (inactive) | 89% | -67.8% (inactive) | 130% | -0.469 (inactive) | -2e-05 (inactive) | 0.0058 (inactive) | 47.8% (inactive) | 45.8% (inactive)
COC(=O)c1cccc(NC(=O)CSc2nnc(COc3ccccc3)n2C)c1 | 671 | -5.4% (inactive) | -2.2% (inactive) | 101% | -88% (inactive) | 135% | -0.436 (inactive) | -4.3e-05 (inactive) | 0.00598 (inactive) | 11.9% (inactive) | 14% (inactive)
COCCN(CCOC)c1ncnc2c1cnn2-c1ccccc1 | 636 | -8.5% (inactive) | -21.1% (inactive) | 113% | -14.8% (inactive) | 107% | -0.531 (inactive) | -2.1e-05 (inactive) | 0.00603 (inactive) | -24.8% (inactive) | -50.6% (inactive)
Cc1ccc(-n2nc(C)c3cc(C(=O)O)sc32)cc1 | 369 | 6.3% (inactive) | 11.1% (inactive) | 90.3% | -140% (inactive) | 97.4% | -0.191 (inactive) | -5e-05 (inactive) | 0.00582 (inactive) | 12.6% (inactive) | 33.9% (inactive)
COc1ccc(N2CCN(Cc3nc4c(c(=O)n(C)c(=O)n4C)n3Cc3ccccc3C)CC2)cc1 | 719 | -14% (inactive) | 5.8% (inactive) | 100% | -7.8% (inactive) | 129% | -0.428 (inactive) | -2.3e-05 (inactive) | 0.00487 (inactive) | 14.4% (inactive) | 39.9% (inactive)
CCOC(=O)N1CCN(C(=O)c2n[nH]c(=O)c3ccccc23)CC1 | 515 | -9.4% (inactive) | -7.2% (inactive) | 107% | -37.5% (inactive) | 80.9% | -0.591 (inactive) | -2.8e-05 (inactive) | 0.00361 (inactive) | -11.6% (inactive) | -3.48% (inactive)
CC(=O)NC(Cc1ccc(C)cc1)C(=O)NC1CCN(C(=O)c2cnccn2)CC1 (configuration not stated) | 740 | -1% (inactive) | 22.2% (inactive) | 130% | -42% (inactive) | 117% | -0.421 (inactive) | -1.5e-05 (inactive) | 0.00511 (inactive) | 13.8% (inactive) | 9.87% (inactive)
CCC(Sc1ncccc1C(=O)O)C(=O)N1CCCC1 (configuration not stated) | 597 | 10% (inactive) | 32.9% (inactive) | 93.4% | 5% (inactive) | 116% | -0.372 (inactive) | -4.6e-05 (inactive) | 0.00559 (inactive) | 5.91% (inactive) | 15.4% (inactive)
CCOC(=O)N1CCC(N(CCCOC)C(=O)Nc2ccc(CC)cc2)CC1 | 574 | 2.2% (inactive) | -21.3% (inactive) | 106% | 12.1% (inactive) | 93.2% | -0.531 (inactive) | -2.6e-05 (inactive) | 0.00487 (inactive) | 4.87% (inactive) | 9.22% (inactive)
CN(C)c1nc(Oc2ccc(=O)n(C)n2)nc(N2CCOCC2)n1 | 306 | 0.5% (inactive) | 17.6% (inactive) | 93.3% | 31.4% (inactive) | 96.5% | -0.632 (inactive) | 1.5e-05 (inactive) | 0.00286 (inactive) | 16.8% (inactive) | 10.1% (inactive)
COC(=O)c1ccccc1NC1c2ccccc2C(=O)N1c1cccnc1 (configuration not stated) | 725 | -6.7% (inactive) | -10.5% (inactive) | 100% | -26.4% (inactive) | 112% | -0.53 (inactive) | -4.7e-05 (inactive) | 0.00566 (inactive) | 5.35% (inactive) | 16.8% (inactive)
O=C(C1CCCN(S(=O)(=O)c2cnc[nH]2)C1)N1CC(=O)N(CCc2ccccc2)C(=O)C1 (configuration not stated) | 545 | 3.4% (inactive) | -13.8% (inactive) | 109% | -124% (inactive) | 147% | -0.573 (inactive) | 8.9e-06 (inactive) | 0.0066 (inactive) | 9.42% (inactive) | 20.7% (inactive)
CCc1ccc(C=NC23CN4CN(CN(C4)C2)C3)s1 | 319 | -14.4% (inactive) | -5.7% (inactive) | 106% | -41.8% (inactive) | 122% | -0.438 (inactive) | 5.9e-05 (inactive) | 0.00606 (inactive) | -1.05% (inactive) | -0.158% (inactive)
COc1ccc(OCCC(=O)NCc2ccccc2)cc1 | 694 | 0.4% (inactive) | 19.2% (inactive) | 91.9% | -93.5% (inactive) | 102% | -0.509 (inactive) | 9e-06 (inactive) | 0.00495 (inactive) | 4.97% (inactive) | 7.69% (inactive)
Cn1c(=O)[nH]c(=O)c2c1nc(CN1CCN(c3cccc(Cl)c3)CC1)n2CCc1ccccc1 | 683 | -9.7% (inactive) | 6.6% (inactive) | 107% | -90.8% (inactive) | 87.9% | -0.587 (inactive) | 8.1e-06 (inactive) | 0.00654 (inactive) | -13.9% (inactive) | -0.338% (inactive)
